Among the data in PubChem BioAssay (NCI) are growth values, retold here.

Holding throughout (assay): NCI-60 one-dose screen, 48 h (100 = growth as untreated, 0 = no growth, -100 = all killed)
Holding throughout (conditions): 10 µM

For test [1], the system named is EKVX NSCLC.
Test [2] has as its system SN12C renal.
Test [3] concerns UO-31 renal.
Test [4] deals with TK-10 renal.
Test [5] relates to ACHN renal.
For test [6], the system named is CAKI-1 renal.
The subject of test [7] is A498 renal.
The test system of test [8] is MOLT-4 leukemia.
The subject of test [9] is SR leukemia.
Test [10] has as its system CCRF-CEM leukemia.

Compounds without any hit were thinned out: in the full panel of roughly 83,000, 20% have a hit.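 Results are percent growth after 48 hours of single-concentration exposure. 100 means growth as in untreated cells, lower positive values show inhibition; negative values down to -100 show cell death.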 A number with no mark means an inactive call. Activity calls are given as the source filed them. Rule for the calls: active = growth percent below 10; inactive = the rest.

Take `ClCCOCCn1cnc2c(Cl)nc(Cl)nc21`: the growth in test [1] was 92.4%; in test [2], 63.3%; in test [3] it was 88%; in test [4], 92.7%; in [5] it was 81.3%; in test [6], -4.35% (active). Besides, the values for the growth in [7], in test [8] and in [9] were 93.1%, 79.8% and 41.5%, respectively.

`O=C(CC(c1ccccc1)N1CCOCC1)c1ccccc1` (stereo not drawn): the growth was 89.3% in test [1]; 88.5% in [2]; 75.7% in [3]; 99.7% in test [4]; 103% in test [5]; 98.8% in test [6]. Besides, the growth is 79.6% in [10] and 82.3% in [8].

Consider `Cc1cc2ccccc2nc1-c1ccccc1F`, for which the growth in test [1] was 107%; in test [2] it was 110%; in test [3], 97.3%; in [4], 130%; in [5], 112%; in [6], 99%. For the same compound, the growth in test [7] was 96.2%; in test [8], 111%; in test [9], 110%.

For the compound `COc1ccc(/C=C/C(=O)Nc2ccc(-c3nc4ccc(F)cc4s3)cc2)cc1`, the growth in test [1] is 85.3%; in [2], 93.8%; in test [3] it was 84.2%; in [4], 104%; in test [5], 107%; in test [6], 95.5%. Further, the growth in test [7] is 105%; in test [10], 81.3%; in [9] it was 80.8%.

As to `COc1cc(/C(=C2/O[C@@H]([C@H]3COC(C)(C)O3)[C@H]3OC(C)(C)O[C@@H]23)c2ccc3ccccc3c2)cc(OC)c1OC`, the growth in [1] was 53.7%; in test [2] it was 24.8%; in test [3], 46.8%; in [4] it was 22.7%; in test [5], 0.857% (active); in test [6] it was 38.7%. For the same compound, the growth in test [10] is 82.2%; in test [8], 62.4%; in [9] it was 51.4%.

Take `CCOC(=O)C1CCc2c(ccc3ccccc23)N1CCC#N` (stereo not drawn): the growth in test [1] is 92.8%; in test [2], 98.7%; in test [3] it was 74.9%; in test [4], 116%; in [5], 115%; in test [6], 80.2%. Further, the growth was 89.2% in test [10], 77.9% in test [8] and 63% in [9].

Take `CCCCC(CCCCCC(CCCC)NCc1ccc2c(c1)OCO2)NCc1ccc2c(c1)OCO2` (stereo not drawn): the growth was -75.2% (active) in test [1]; -92.6% (active) in test [2]; -100% (active) in test [3]; -88% (active) in test [4]; -100% (active) in [5]; -87.9% (active) in [6]. The growth is -32.8% (active) in test [10], -66.7% (active) in [8] and -64.8% (active) in test [9].

Regarding `O=[N+]([O-])c1cccc(-c2ncc(-c3ccc(Cl)cc3Cl)[nH]2)c1`, the growth is 91.5% in test [1]; 80.9% in test [2]; 60.4% in test [3]; 20.1% in test [4]; -2.82% (active) in [5]; 100% in test [6]. Also, the growth in [7] is 104%; in test [8] it was 22.1%.

As to `Nc1nccc(Nc2ccccc2)n1`, the growth in [1] was 107%; in test [2], 119%; in test [3] it was 94.7%; in [4] it was 122%; in test [5], 100%; in test [6] it was 118%. In addition, the growth is 97.3% in test [7] and 102% in [9].

`CN(C)c1ccc(Cc2ccc(N(C)C)cc2Cl)c(Cl)c1`: the growth in [1] was 103%; in test [2], 99.2%; in test [3], 67.6%; in test [4] it was 88.9%; in test [5] it was 98.4%; in test [6], 99.1%. In addition, the growth is 91.6% in test [10], 46% in [8] and 88.9% in [9].

As for `O=C1CC[C@@H]2CCCC[C@@H]2C1`, the growth was 99.1% in test [1]; 95.9% in [2]; 75.2% in [3]; 114% in [4]; 100% in test [5]; 102% in [6]. Also, the growth in test [7] was 108%; in test [8] it was 96.5%; in test [9] it was 94.7%.

Take `CO/N=C(/C(=O)NC1C(=O)N2C(C(=O)O)=C(COC(N)=O)CSC12)c1ccco1` (stereo not drawn): the growth is 99.4% in test [1]; 104% in test [2]; 83.3% in test [3]; 104% in test [4]; 98.3% in [5]; 91.3% in test [6]. The growth in test [7] was 102%; in [8], 111%; in [9] it was 106%.

For `O=C(CNC(=O)OCc1ccccc1)NCC(=O)Oc1ccc([N+](=O)[O-])cc1`, the growth in test [1] was 101%; in [2] it was 112%; in [3], 86.4%; in test [4], 90.3%; in [5], 105%; in test [6], 101%. Besides, the growth was 85% in test [7], 99.7% in test [8] and 101% in test [9].

For `Cc1cccc(Cl)c1NC(=O)c1ccc2nc(NC(=O)NC3CCN(C)CC3)sc2c1`, the growth in test [1] was 90.9%; in [2], 73.8%; in test [3] it was 84.1%; in test [4], 83.8%; in test [5] it was 102%; in test [6] it was 100%. The growth in [7] is 104%; in test [10] it was 83%; in test [9] it was 86.7%.
